From publication PMC7862700, “An all-to-all approach to the identification of sequence-specific readers for epigenetic DNA modifications on cytosine” come the findings set out here.

Assay in all cases: DAPPL (digital affinity profiling via proximity ligation, sequencing); 10 mM Tris-HCl pH 7.5, 50 mM NaCl, 1 mM DTT, 4% glycerol, room temperature, 30 min; GST-TFs on glutathione beads, 16-mer random dsDNA library, 0.1% formaldehyde crosslink after washing; high values mean tight binding
The target of one assay is T1, FLI1 (Homo sapiens, UniProt Q01543 1-452).
T1 sequence: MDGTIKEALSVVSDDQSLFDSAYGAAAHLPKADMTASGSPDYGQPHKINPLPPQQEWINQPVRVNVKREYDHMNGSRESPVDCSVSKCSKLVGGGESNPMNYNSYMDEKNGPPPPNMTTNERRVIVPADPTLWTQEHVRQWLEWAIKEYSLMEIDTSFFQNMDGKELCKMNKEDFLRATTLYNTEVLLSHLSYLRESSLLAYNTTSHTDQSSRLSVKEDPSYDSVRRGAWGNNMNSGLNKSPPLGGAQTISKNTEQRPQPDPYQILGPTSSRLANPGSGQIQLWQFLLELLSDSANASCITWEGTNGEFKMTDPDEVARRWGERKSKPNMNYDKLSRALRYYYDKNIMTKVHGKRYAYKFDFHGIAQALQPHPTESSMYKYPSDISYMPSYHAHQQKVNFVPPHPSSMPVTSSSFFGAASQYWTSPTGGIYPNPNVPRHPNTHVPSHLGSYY
To be noted: protein: recombinant; tags: N-terminal GST; dsDNA, one strand shown. The essentials:
(§1)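 The binding signal reported is, for every hexamer, its read frequency for a factor over its read frequency for the tag-only sample. Reads came from pools of yeast-expressed, GST-fused human transcription factors on glutathione beads, barcoded with DNA and mixed with that sample, which were incubated with 200 nmole of a random double-stranded 16-mer DNA library in Tris/NaCl/DTT/glycerol buffer at room temperature for 30 min. After washing, the pools were crosslinked with 0.1% formaldehyde, proximity-ligated with BsaI/T4 ligase for 1 h at 37 °C, PCR-amplified and sequenced on an Illumina NextSeq500.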

The next assay deals with T2, ELK1 (Homo sapiens, UniProt P19419 1-428).
T2 sequence: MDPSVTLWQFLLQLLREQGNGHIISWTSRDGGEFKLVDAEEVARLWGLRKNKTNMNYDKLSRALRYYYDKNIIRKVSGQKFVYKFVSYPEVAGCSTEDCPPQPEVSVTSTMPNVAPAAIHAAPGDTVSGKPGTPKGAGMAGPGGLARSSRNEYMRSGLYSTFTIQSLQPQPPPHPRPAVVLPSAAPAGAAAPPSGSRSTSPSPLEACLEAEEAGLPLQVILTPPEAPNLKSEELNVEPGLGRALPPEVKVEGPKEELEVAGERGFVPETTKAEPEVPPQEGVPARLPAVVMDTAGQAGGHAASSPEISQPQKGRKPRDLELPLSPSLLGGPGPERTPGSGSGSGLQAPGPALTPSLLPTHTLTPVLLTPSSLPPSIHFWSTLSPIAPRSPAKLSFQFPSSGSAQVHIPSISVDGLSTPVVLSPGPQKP
To be noted: protein: recombinant; tags: N-terminal GST; dsDNA, one strand shown. In outline: as §1

The target in the next assay is T3, GABPA (Homo sapiens, UniProt Q06546 1-454).
T3 sequence: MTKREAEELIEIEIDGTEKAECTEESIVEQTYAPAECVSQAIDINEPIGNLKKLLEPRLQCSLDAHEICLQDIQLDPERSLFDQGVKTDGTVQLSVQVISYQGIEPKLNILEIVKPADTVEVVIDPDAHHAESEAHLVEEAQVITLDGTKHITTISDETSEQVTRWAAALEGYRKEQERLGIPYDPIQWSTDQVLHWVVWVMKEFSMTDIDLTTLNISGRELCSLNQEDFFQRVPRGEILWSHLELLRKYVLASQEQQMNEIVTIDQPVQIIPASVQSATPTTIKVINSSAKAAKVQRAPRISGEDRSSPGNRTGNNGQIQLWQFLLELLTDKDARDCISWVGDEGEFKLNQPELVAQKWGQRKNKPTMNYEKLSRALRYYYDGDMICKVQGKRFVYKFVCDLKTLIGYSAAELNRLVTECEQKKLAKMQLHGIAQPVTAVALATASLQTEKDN
To be noted: protein: recombinant; tags: N-terminal GST; dsDNA, one strand shown. In outline: as §1

Another assay addresses T4, ERG (Homo sapiens, UniProt P11308 1-479).
T4 sequence: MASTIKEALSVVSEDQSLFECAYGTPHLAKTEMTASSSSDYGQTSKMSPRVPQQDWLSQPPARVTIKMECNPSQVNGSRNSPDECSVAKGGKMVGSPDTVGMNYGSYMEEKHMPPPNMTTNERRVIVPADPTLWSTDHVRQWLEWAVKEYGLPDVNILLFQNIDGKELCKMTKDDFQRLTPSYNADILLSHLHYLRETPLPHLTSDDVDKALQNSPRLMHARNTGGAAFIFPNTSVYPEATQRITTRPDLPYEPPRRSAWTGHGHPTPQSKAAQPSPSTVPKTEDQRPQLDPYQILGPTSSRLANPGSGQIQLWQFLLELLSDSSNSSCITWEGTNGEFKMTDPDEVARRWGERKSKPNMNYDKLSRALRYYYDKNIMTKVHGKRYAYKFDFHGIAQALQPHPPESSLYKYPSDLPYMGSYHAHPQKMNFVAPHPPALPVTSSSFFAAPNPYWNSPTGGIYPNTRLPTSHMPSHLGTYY
To be noted: protein: recombinant; tags: N-terminal GST; dsDNA, one strand shown. The essentials:
as §1

The target of another assay is ELF1 (Homo sapiens, UniProt P32519 1-619). To be noted: protein: recombinant; tags: N-terminal GST; dsDNA, one strand shown. The essentials: as §1
Sequence of ELF1 (P32519 whole entry): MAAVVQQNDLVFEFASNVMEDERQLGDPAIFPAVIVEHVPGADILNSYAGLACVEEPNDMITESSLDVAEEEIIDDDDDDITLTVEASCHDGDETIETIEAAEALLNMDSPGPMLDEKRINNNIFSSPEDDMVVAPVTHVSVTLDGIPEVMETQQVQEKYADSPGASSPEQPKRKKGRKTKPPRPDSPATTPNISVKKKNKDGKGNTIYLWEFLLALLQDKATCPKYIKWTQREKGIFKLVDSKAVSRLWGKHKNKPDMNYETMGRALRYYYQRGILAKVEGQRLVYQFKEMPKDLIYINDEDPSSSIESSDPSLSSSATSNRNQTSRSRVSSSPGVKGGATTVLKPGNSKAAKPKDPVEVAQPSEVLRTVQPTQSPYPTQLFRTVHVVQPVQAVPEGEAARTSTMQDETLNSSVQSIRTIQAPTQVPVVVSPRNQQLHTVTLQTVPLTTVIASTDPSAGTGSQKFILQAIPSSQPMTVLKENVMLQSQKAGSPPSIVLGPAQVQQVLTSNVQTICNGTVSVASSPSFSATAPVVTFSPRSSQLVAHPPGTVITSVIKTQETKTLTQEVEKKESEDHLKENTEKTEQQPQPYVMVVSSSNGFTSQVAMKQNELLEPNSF
The target in a further assay is T5, EHF (Homo sapiens, UniProt Q9NZC4 1-300).
T5 sequence: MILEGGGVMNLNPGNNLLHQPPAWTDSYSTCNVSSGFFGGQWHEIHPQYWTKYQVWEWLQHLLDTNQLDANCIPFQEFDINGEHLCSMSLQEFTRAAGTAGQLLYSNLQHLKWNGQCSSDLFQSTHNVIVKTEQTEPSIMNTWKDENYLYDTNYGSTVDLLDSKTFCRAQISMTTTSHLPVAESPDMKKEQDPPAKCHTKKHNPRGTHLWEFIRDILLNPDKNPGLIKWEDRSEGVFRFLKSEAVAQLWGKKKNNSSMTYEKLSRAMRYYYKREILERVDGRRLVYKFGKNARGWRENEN
To be noted: protein: recombinant; tags: N-terminal GST; dsDNA, one strand shown. The essentials:
as §1

A further assay addresses SPI1 (Homo sapiens, UniProt P17947 1-270). To be noted: protein: recombinant; tags: N-terminal GST; dsDNA, one strand shown. In outline: as §1
The next assay deals with SPIB (Homo sapiens, UniProt Q01892 1-262). To be noted: protein: recombinant; tags: N-terminal GST; dsDNA, one strand shown. In outline:
as §1

The target in a further assay is T6, ELK3 (Homo sapiens, UniProt P41970 1-407).
T6 sequence: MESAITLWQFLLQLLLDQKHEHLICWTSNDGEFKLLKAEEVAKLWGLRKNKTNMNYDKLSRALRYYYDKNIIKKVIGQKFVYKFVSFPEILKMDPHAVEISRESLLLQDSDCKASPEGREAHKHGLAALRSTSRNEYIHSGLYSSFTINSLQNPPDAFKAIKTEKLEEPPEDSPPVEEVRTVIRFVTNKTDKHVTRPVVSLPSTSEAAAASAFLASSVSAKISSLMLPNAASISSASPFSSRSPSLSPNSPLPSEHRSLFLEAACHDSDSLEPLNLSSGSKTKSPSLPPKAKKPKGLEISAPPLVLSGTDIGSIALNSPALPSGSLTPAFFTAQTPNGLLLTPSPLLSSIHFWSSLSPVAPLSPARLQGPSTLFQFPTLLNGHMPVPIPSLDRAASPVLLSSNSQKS
To be noted: protein: recombinant; tags: N-terminal GST; dsDNA, one strand shown. The essentials: as §1

Another assay concerns the target T7, FEV (Homo sapiens, UniProt Q99581 1-238).
T7 sequence: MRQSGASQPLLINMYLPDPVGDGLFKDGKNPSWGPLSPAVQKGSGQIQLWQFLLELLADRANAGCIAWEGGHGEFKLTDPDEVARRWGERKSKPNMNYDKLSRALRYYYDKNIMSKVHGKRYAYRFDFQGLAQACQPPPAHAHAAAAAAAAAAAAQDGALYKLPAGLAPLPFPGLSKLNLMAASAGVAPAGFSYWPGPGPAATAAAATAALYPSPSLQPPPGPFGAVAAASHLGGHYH
To be noted: protein: recombinant; tags: N-terminal GST; dsDNA, one strand shown. The essentials:
as §1

Another assay concerns the target ETV5 (Homo sapiens, UniProt P41161 1-510). To be noted: protein: recombinant; tags: N-terminal GST; dsDNA, one strand shown. In outline: as §1
The next assay deals with HSF1 (Homo sapiens, UniProt Q00613 1-529). To be noted: protein: recombinant; tags: N-terminal GST; chain copies: 3; dsDNA, one strand shown. In outline: as §1
Sequence of HSF1 (Q00613 whole entry): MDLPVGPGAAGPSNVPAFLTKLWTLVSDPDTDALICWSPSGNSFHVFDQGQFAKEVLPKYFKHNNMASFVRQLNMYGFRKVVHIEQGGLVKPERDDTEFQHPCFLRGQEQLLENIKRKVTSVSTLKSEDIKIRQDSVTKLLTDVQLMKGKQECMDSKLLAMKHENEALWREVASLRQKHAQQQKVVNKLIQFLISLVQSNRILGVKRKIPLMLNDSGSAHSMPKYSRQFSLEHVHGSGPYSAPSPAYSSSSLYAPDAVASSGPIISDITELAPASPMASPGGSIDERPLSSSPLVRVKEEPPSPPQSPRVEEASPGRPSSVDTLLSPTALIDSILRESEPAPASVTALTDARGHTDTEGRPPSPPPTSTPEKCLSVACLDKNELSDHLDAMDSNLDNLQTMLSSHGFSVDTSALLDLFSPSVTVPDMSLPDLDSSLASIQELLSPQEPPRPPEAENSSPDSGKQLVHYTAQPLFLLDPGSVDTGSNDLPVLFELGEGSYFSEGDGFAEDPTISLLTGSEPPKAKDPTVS
In a further assay the target is T8, SPIC (Homo sapiens, UniProt Q8N5J4 1-248).
T8 sequence: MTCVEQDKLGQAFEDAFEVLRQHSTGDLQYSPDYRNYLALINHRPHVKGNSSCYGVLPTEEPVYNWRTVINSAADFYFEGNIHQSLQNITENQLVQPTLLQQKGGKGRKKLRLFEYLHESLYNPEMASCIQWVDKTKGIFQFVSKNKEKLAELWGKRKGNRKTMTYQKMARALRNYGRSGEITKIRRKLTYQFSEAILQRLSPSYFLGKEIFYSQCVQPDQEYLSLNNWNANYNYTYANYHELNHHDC
To be noted: protein: recombinant; tags: N-terminal GST; dsDNA, one strand shown. In outline: as §1

The next assay addresses ELF4 (Homo sapiens, UniProt Q99607 1-663). To be noted: protein: recombinant; tags: N-terminal GST; dsDNA, one strand shown. In outline:
as §1

Another assay has as its target T9, ELK4 (Homo sapiens, UniProt P28324-2 1-405).
T9 sequence: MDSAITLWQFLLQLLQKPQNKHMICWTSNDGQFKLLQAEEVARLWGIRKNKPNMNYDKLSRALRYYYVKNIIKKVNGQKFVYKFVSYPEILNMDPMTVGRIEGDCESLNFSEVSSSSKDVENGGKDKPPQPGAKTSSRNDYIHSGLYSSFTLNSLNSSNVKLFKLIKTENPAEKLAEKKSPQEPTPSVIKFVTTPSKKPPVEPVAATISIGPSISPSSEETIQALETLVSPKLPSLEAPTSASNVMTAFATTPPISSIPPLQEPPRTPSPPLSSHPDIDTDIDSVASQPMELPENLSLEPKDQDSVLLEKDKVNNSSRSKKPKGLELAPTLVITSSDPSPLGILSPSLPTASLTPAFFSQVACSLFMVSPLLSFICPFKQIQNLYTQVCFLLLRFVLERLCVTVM
To be noted: protein: recombinant; tags: N-terminal GST; dsDNA, one strand shown. The essentials:
as §1

The next assay addresses T10, ETV2 (Homo sapiens, UniProt O00321 1-342).
T10 sequence: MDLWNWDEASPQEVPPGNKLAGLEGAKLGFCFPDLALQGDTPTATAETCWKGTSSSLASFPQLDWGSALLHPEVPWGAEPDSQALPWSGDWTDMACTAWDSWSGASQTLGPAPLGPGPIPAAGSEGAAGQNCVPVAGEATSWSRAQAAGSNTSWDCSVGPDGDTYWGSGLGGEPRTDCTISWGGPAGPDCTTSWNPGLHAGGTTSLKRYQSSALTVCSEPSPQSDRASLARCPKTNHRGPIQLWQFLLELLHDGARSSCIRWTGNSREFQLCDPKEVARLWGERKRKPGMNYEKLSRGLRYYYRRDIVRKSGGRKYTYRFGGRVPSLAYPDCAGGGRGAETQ
To be noted: protein: recombinant; tags: N-terminal GST; dsDNA, one strand shown. The essentials: as §1

The target in the next assay is T11, ELF3 (Homo sapiens, UniProt P78545 1-371).
T11 sequence: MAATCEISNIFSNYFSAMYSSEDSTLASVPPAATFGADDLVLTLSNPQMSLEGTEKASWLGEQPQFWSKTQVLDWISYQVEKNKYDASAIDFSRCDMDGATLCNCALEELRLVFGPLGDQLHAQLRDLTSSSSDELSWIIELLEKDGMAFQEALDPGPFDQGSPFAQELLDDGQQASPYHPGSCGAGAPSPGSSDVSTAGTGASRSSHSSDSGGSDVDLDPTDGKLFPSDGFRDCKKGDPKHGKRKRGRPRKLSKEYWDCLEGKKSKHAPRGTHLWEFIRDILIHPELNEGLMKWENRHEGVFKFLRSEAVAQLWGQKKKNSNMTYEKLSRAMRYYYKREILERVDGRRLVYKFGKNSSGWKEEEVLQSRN
To be noted: protein: recombinant; tags: N-terminal GST; dsDNA, one strand shown. In outline:
as §1

For the next assay, the target named is CRX (Homo sapiens, UniProt O43186 1-299). To be noted: protein: recombinant; tags: N-terminal GST; dsDNA, one strand shown. In outline:
as §1

The next assay deals with ETV1 (Homo sapiens, UniProt P50549 1-477). To be noted: protein: recombinant; tags: N-terminal GST; dsDNA, one strand shown. The essentials:
as §1

Sequence of CRX (O43186 whole entry): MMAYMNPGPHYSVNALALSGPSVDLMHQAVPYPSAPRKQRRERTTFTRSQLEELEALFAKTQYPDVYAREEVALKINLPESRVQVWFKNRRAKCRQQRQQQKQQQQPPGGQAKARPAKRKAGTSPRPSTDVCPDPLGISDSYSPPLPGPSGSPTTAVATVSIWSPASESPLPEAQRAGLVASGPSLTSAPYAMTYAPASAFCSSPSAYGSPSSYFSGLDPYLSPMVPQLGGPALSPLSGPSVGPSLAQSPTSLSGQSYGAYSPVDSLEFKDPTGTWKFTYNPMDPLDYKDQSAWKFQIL
Sequence of ETV1 (P50549 whole entry): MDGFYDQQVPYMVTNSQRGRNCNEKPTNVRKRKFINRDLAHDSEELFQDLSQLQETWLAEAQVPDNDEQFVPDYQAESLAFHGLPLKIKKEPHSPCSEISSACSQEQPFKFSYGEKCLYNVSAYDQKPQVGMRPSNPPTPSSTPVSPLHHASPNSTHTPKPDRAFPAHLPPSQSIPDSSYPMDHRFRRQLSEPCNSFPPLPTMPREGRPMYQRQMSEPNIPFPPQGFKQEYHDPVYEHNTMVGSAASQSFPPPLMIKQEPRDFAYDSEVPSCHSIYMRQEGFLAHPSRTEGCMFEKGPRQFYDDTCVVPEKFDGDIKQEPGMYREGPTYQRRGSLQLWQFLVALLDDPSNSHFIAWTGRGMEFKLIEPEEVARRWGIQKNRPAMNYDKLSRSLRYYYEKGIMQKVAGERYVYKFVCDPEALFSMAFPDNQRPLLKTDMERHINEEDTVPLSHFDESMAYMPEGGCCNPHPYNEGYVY
Sequence of ETV5 (P41161 whole entry): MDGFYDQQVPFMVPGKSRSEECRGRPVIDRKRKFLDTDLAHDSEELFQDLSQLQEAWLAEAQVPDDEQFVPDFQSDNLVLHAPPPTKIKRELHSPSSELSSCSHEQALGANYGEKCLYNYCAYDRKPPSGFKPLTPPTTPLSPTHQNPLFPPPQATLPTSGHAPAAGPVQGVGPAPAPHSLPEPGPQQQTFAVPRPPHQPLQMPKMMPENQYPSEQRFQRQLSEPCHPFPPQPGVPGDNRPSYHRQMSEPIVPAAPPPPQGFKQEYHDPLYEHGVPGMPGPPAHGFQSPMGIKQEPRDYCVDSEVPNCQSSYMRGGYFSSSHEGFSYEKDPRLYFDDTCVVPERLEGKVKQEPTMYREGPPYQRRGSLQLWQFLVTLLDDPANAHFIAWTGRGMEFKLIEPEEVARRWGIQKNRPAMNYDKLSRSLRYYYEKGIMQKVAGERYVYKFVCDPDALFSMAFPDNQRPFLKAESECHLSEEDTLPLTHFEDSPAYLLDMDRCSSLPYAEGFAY
Sequence of ELF4 (Q99607 whole entry): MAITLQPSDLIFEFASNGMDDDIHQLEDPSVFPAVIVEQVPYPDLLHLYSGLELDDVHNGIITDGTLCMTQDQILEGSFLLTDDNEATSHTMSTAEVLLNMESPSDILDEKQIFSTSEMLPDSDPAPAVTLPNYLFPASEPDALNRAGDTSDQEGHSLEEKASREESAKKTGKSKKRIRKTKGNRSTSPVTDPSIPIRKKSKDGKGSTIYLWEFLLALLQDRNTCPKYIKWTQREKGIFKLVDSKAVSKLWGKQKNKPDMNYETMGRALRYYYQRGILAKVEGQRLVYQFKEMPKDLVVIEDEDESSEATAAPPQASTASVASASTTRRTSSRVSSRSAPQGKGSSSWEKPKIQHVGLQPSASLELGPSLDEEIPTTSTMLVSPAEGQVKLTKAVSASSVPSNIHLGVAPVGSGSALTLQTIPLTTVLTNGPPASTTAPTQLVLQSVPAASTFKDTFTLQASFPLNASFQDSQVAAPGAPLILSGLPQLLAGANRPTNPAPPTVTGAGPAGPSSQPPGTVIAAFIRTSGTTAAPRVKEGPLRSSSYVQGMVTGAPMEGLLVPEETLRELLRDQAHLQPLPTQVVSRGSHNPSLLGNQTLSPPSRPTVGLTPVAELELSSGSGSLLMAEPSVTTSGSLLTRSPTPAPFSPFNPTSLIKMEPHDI
Sequence of SPIB (Q01892 whole entry): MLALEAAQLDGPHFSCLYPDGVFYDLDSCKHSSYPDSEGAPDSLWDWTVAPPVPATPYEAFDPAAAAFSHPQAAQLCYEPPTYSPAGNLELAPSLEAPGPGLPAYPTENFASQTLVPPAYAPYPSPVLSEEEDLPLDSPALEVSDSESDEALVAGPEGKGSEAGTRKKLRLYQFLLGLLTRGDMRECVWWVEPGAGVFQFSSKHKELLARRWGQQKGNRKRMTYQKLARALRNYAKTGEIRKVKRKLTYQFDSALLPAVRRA

ACTTAC: the binding signal with FLI1 is 1.14 fold enrichment (6-mer frequency, TF over GST control); with ELK1 it was 1.17 fold enrichment (6-mer frequency, TF over GST control); in the assay with GABPA it was 1.2 fold enrichment (6-mer frequency, TF over GST control); with ERG it was 1.1 fold enrichment (6-mer frequency, TF over GST control); with ELF1, 1.18 fold enrichment (6-mer frequency, TF over GST control); in the assay with EHF it was 1.28 fold enrichment (6-mer frequency, TF over GST control). For the same sequence, the binding signal in the assay with SPI1 is 1.27 fold enrichment (6-mer frequency, TF over GST control); with SPIB, 1.1 fold enrichment (6-mer frequency, TF over GST control); with ELK3, 1.12 fold enrichment (6-mer frequency, TF over GST control); with FEV, 1.09 fold enrichment (6-mer frequency, TF over GST control); with ETV5 it was 1.17 fold enrichment (6-mer frequency, TF over GST control); with HSF1, 1.15 fold enrichment (6-mer frequency, TF over GST control). Moreover, the binding signal with SPIC is 1.1 fold enrichment (6-mer frequency, TF over GST control); in the assay with ELF4 it was 1.24 fold enrichment (6-mer frequency, TF over GST control); in the assay with ELK4, 1.12 fold enrichment (6-mer frequency, TF over GST control); with ETV2 it was 1.06 fold enrichment (6-mer frequency, TF over GST control); in the assay with ELF3 it was 1.23 fold enrichment (6-mer frequency, TF over GST control); with CRX it was 1.42 fold enrichment (6-mer frequency, TF over GST control). In the assay with ETV1, the binding signal was 1.16 fold enrichment (6-mer frequency, TF over GST control).
